Measured potencies and affinities stand elsewhere. The source made the active and inactive calls.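 How the source made its calls: active means fitted half-maximal dose no more than twice the top valid tested dose, for compounds that lower signal; inconclusive means fit invalid, or curve flat with activity between -70 and -30; inactive means potency past limit, curve flat within ±30, or signal increasing.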
Biological target: NAD-dependent protein deacylase sirtuin-5, mitochondrial (Homo sapiens) (UniProt Q9NXA8)
Sequence (Q9NXA8 whole entry, looked up): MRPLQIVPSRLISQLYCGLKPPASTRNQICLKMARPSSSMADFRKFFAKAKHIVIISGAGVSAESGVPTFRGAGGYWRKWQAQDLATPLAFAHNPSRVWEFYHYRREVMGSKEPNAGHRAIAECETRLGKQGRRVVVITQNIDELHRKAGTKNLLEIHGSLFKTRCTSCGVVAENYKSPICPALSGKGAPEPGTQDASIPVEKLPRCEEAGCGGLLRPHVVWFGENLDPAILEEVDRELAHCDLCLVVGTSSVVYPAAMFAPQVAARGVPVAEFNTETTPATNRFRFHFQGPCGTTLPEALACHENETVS
Assay: blockers of sirtuin-5 peptide desuccinylation – biochemical, fluorescence imaging, cherry-pick, set 6, dose response (AID 720597);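 further: lower AMC signal can also come from blocking the trypsin step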
Conditions: Purified SirT5, succinyl-peptide-AMC/trypsin fluorescence; series mostly up to 15 µM

outcome, inactive:
C[C@@H]1CN([C@H](C)CO)C(=O)c2cccc(NC(=O)Nc3ccc(C(F)(F)F)cc3)c2O[C@H]1CN(C)C(=O)Nc1cccc2ccccc12, COc1cccc(NC(=O)N2CC(=O)N3[C@H](CO)[C@@H](c4ccc(C#CCC5CCCC5)cc4)[C@@H]3C2)c1, C[C@H]1CN([C@@H](C)CO)C(=O)c2cc(NC(=O)C3CCCCC3)ccc2O[C@@H]1CN(C)CC1CC1, COc1ccc(S(=O)(=O)N(C)C[C@@H]2OCCCC[C@H](C)Oc3ccc(NS(=O)(=O)c4ccc(F)cc4)cc3C(=O)N([C@@H](C)CO)C[C@@H]2C)cc1, CS(=O)(=O)N(CC(=O)NC1CCCCC1)c1cccc(F)c1, C[C@@H]1CN([C@H](C)CO)C(=O)Cc2cc(NS(=O)(=O)c3ccccc3)ccc2O[C@H]1CN(C)Cc1ccc(Cl)c(Cl)c1, CCC(=O)N(C)C[C@@H]1[C@@H](c2ccc(-c3ccccc3F)cc2)[C@H](CO)N1C(C)=O, COc1cccc(NC(=O)N2CC(=O)N3[C@H](CO)[C@H](c4ccc(C#CCC5CCCC5)cc4)[C@H]3C2)c1, COc1ccc(S(=O)(=O)N(C)C[C@@H]2Oc3ccc(NC(=O)CCC(F)(F)F)cc3C(=O)N([C@H](C)CO)C[C@H]2C)cc1, COc1ccccc1-c1ccc2c(c1)O[C@@H](CN(C)S(=O)(=O)c1ccccc1)[C@H](C)CN([C@@H](C)CO)S2(=O)=O, CC(C)C#Cc1cnc2c(c1)C(=O)N([C@@H](C)CO)C[C@H](C)[C@@H](CN(C)C(=O)CN1CCOCC1)O2, C[C@H]1CN([C@@H](C)CO)C(=O)c2cccc(NC(=O)c3ccncc3)c2O[C@@H]1CN(C)S(C)(=O)=O, C[C@H](CO)N1C[C@H](C)[C@H](CN(C)CC2CCCCC2)Oc2ccc(NS(=O)(=O)c3ccc(Cl)cc3)cc2CC1=O, COc1ccccc1-c1ccc2c(c1)O[C@@H](CN(C)Cc1ccc3c(c1)OCO3)[C@H](C)CN([C@@H](C)CO)S2(=O)=O, CC(=O)N(C)C[C@@H]1Oc2ncc(C#Cc3cccc(F)c3)cc2C(=O)N([C@H](C)CO)C[C@H]1C, C[C@H](CO)N1C[C@H](C)[C@H](CN(C)S(C)(=O)=O)Oc2c(NC(=O)c3ccncc3)cccc2C1=O, C[C@@H]1CN([C@@H](C)CO)C(=O)c2cc(NC(=O)Cc3ccccc3)ccc2O[C@H]1CN(C)Cc1ccc(Oc2ccccc2)cc1, CC(C)c1cn(CC[C@H]2CC[C@H](NS(=O)(=O)c3ccc(F)cc3)[C@@H](CO)O2)nn1, COc1cccc(CN2[C@@H](CO)[C@H](c3ccccc3)C23CN(C(=O)C2CCCC2)C3)c1, C[C@@H]1CN([C@H](C)CO)C(=O)c2cc(NC(=O)CCCCCC(=O)Nc3ccccc3N)ccc2O[C@@H]1CN(C)Cc1ccc(Cl)c(Cl)c1, C[C@@H]1CCCCO[C@@H](CN(C)Cc2ccc(Cl)c(Cl)c2)[C@@H](C)CN([C@H](C)CO)C(=O)c2cc(NC(=O)CCCCCC(=O)Nc3ccccc3N)ccc2O1, Cc1ccc(S(=O)(=O)N[C@H]2CC[C@@H](CCn3cc(C(C)C)nn3)O[C@H]2CO)cc1, O=C(C[C@H]1C[C@@H]2c3cc(NC(=O)Nc4ccc(C(F)(F)F)cc4)ccc3O[C@@H]2[C@@H](CO)O1)NCc1ccc2c(c1)OCO2, COc1ccc(NC(=O)N(C)C[C@H]2Oc3c(NS(C)(=O)=O)cccc3C(=O)N([C@@H](C)CO)C[C@H]2C)cc1, COc1cccc(C(=O)Nc2ccc3c(c2)C(=O)N(C)C[C@H](OC)[C@@H](C)CN(CCc2ccccc2)[C@H](C)CO3)c1, CCC(=O)N1[C@H](CO)[C@H](c2ccc(-c3ccccc3)cc2)[C@H]1CN(CC)C(C)=O, C[C@H](CO)N1C[C@H](C)[C@H](CN(C)Cc2ccc(-c3ccccc3)cc2)Oc2cc(C#C[C@@H](C)O)ccc2S1(=O)=O, C[C@@H]1CCCCO[C@H](CN(C)Cc2ccc(C(F)(F)F)cc2)[C@H](C)CN([C@H](C)CO)C(=O)c2cc(NC(=O)c3ccncc3)ccc2O1, C[C@@H]1CN([C@H](C)CO)S(=O)(=O)c2ccc(/C=C/c3ccccc3)cc2O[C@@H]1CN(C)Cc1ccccc1

Source: PubChem BioAssay AID720597 (Broad Institute, 2013)
